# Test results: PubChem BioAssay (NCATS)
# Inconclusive results are not listed. A call without a number means that no potency is given here. A number with no mark means an inactive call. Active and inactive are the calls of the source. Calls follow the shape of the dose curve; as a rule, active = well fitted curve in the direction sought with a large enough effect; inconclusive = small, poorly fitted or top-dose-only effect, or another doubt; inactive = no such curve, though single readings can be large; an effect the other way counts as inactive or inconclusive.
# Experiment: NS1 protein of Zika virus - qHTS assay to identify small molecule inhibitors in human HEK 293 cells (AID 1347053); also: nearly all actives have a fitted effect of over 55% in size
# Conditions: HEK293 ZIKV MR766 infection, NS1 TR-FRET, 24 h; series mostly up to 46.1 µM
# In short: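 Read-out is a two-antibody TR-FRET for ZIKV NS1, normalized between uninfected cells and infected cells. Compound added 1 h before MR766 infection at MOI 0.5; human HEK 293 cells incubated 24 h, 37 C.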
# Potency is read from the fitted curve at half-maximal effect.
SMILES,"activity change, negative = inhibition",Potency
CCn1cc(C(=O)O)c(=O)c2cnc(N3CCCC3)nc21,-25.1% [at 9.2 µM],–
O=C(Nc1ccc(Oc2ccc(Cl)cc2)c(Cl)c1)c1cc(I)cc(I)c1O,–,inactive
COC(=O)[C@@H]1CC2=CC(=O)CC[C@]2(C)[C@@]23O[C@@H]2C[C@@]2(C)[C@@H](CC[C@@]24CCC(=O)O4)[C@H]13,–,inactive
CO/N=C1\CN(c2nc3c(cc2F)c(=O)c(C(=O)O)cn3C2CC2)CC1CN (configuration not stated),–,inactive
CCC(=O)c1c(O)cc(O)cc1O,–,inactive
CC[C@@H](CO)NCCN[C@@H](CC)CO,–,inactive
N[C@H](Cc1c[nH]c2ccccc12)C(=O)O,–,inactive
CC(=O)OCC(=O)[C@@]12N=C(C)O[C@@H]1C[C@H]1[C@@H]3CCC4=CC(=O)C=C[C@]4(C)[C@H]3[C@@H](O)C[C@@]12C,–,inactive
Cc1c(F)c(N2CCNC(C)C2)cc2c1c(=O)c(C(=O)O)cn2C1CC1 (configuration not stated),–,inactive
CC[N+](CC)(CCNC(=O)C(=O)NCC[N+](CC)(CC)Cc1ccccc1Cl)Cc1ccccc1Cl,–,inactive
CCN1CCC[C@H]1CNC(=O)c1c(OC)ccc(Br)c1OC,–,inactive
CCCC(=O)O[C@]1(C(=O)CO)CC[C@H]2[C@@H]3CCC4=CC(=O)CC[C@]4(C)[C@H]3[C@@H](O)C[C@@]21C,–,inactive
CC(C)(C)CC(C)(C)c1ccc(O)c(Cc2ccc(Cl)cc2Cl)c1,–,inactive
Cc1cc(O)c(C(C)C)cc1Cl,–,inactive
CCN1CCN(c2cc3c(cc2F)c(=O)c(C(=O)O)cn3C2CC2)CC1,–,inactive
NCCCC[C@H](N[C@@H](CCc1ccccc1)C(=O)O)C(=O)N1CCC[C@H]1C(=O)O,–,inactive
C=C1C[C@H]2[C@@H]3C=C(C)C4=CC(=O)CC[C@]4(C)[C@H]3CC[C@]2(C)[C@@]1(OC(C)=O)C(C)=O,–,inactive
CCOC(=O)n1ccn(C)c1=S,–,inactive

SMILES,"activity change, negative = inhibition",Potency
CC(O)(P(=O)(O)O)P(=O)(O)O,–,inactive
NC(=O)C(=O)N/N=C/c1ccc([N+](=O)[O-])o1,–,inactive
Cc1c(C)n(CCN(C)C)c2ccc(C(=O)OCCN(C)C)cc12,–,inactive
C=CCc1ccc(O)c(OC)c1,–,inactive
NCCc1ccn[nH]1,–,inactive
CC(C)NC[C@@H](O)COc1cccc2ccccc12,–,inactive
CC(=O)OCC(=O)[C@@]12OC(C)(C)O[C@@H]1C[C@H]1[C@@H]3C[C@H](F)C4=CC(=O)C=C[C@]4(C)[C@@]3(F)[C@@H](O)C[C@@]12C,–,inactive
Nc1ccn([C@@H]2O[C@H](CO)[C@@H](O)C2(F)F)c(=O)n1,–,3.16 µM (active)
Cc1c(C(C)C)c(=O)n(-c2ccccc2)n1C,–,inactive
Cc1cccn2c(=O)c(-c3nnn[nH]3)cnc12,–,inactive
CCOC(=O)OC(C)OC1=C(C(=O)Nc2ccccn2)N(C)S(=O)(=O)c2ccccc21 (configuration not stated),–,inactive
Cc1cccc(C)c1NC(=O)CN1CCN(CCCC(c2ccc(F)cc2)c2ccc(F)cc2)CC1,–,inactive
NC(=O)CC[C@@H]1NC(=O)[C@H](Cc2ccccc2)NC(=O)[C@H](Cc2ccc(O)cc2)NC(=O)CCSSC[C@@H](C(=O)N2CCC[C@H]2C(=O)N[C@@H](CCCN=C(N)N)C(=O)NCC(N)=O)NC(=O)[C@H](CC(N)=O)NC1=O,–,inactive
O=c1[nH]c(=O)n([C@H]2C[C@H](O)[C@@H](CO)O2)cc1C(F)(F)F,–,inactive
CCOC(=O)/C=C(C)/C=C/C=C(C)/C=C/c1c(C)cc(OC)c(C)c1C,–,inactive
NC(CO)(CO)CO,–,inactive
c1ccc(CNCCNCc2ccccc2)cc1,–,inactive
CC(C)(Oc1ccc(Cl)cc1)C(=O)O,–,inactive

# Experiment: qHTS of pediatric cancer cell lines to identify multiple opportunities for drug repurposing: Primary screen for TC32 cells (AID 1347089); also: nearly all actives have a fitted effect of over 60% in size
# Conditions: TC32 Ewing sarcoma viability, CellTiter-Glo luminescence, 48 h; series mostly up to 45.8 µM
# In short: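 TC32 cells, 500-1,000/well in growth medium, compound-treated 48 h at 37 °C; viability from CellTiter-Glo luminescence. Primary screen: MIPE 11-point (0.78 nM–46 µM final), NPC 8-point (0.59 nM–46 µM final); confirmatory at 11-point dilutions.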
SMILES,"activity change, negative = cytotoxic",Potency
CCn1cc(C(=O)O)c(=O)c2cnc(N3CCCC3)nc21,4.83% [at 9.17 µM],–
O=C(Nc1ccc(Oc2ccc(Cl)cc2)c(Cl)c1)c1cc(I)cc(I)c1O,–,inactive
COC(=O)[C@@H]1CC2=CC(=O)CC[C@]2(C)[C@@]23O[C@@H]2C[C@@]2(C)[C@@H](CC[C@@]24CCC(=O)O4)[C@H]13,–,inactive
CO/N=C1\CN(c2nc3c(cc2F)c(=O)c(C(=O)O)cn3C2CC2)CC1CN (configuration not stated),–,inactive
CCC(=O)c1c(O)cc(O)cc1O,–,inactive
CC[C@@H](CO)NCCN[C@@H](CC)CO,–,inactive
N[C@H](Cc1c[nH]c2ccccc12)C(=O)O,–,inactive
CC(=O)OCC(=O)[C@@]12N=C(C)O[C@@H]1C[C@H]1[C@@H]3CCC4=CC(=O)C=C[C@]4(C)[C@H]3[C@@H](O)C[C@@]12C,–,inactive
Cc1c(F)c(N2CCNC(C)C2)cc2c1c(=O)c(C(=O)O)cn2C1CC1 (configuration not stated),–,inactive
CC[N+](CC)(CCNC(=O)C(=O)NCC[N+](CC)(CC)Cc1ccccc1Cl)Cc1ccccc1Cl,–,inactive
CCN1CCC[C@H]1CNC(=O)c1c(OC)ccc(Br)c1OC,–,inactive
CCCC(=O)O[C@]1(C(=O)CO)CC[C@H]2[C@@H]3CCC4=CC(=O)CC[C@]4(C)[C@H]3[C@@H](O)C[C@@]21C,–,inactive
CC(C)(C)CC(C)(C)c1ccc(O)c(Cc2ccc(Cl)cc2Cl)c1,–,inactive
Cc1cc(O)c(C(C)C)cc1Cl,–,inactive
CCN1CCN(c2cc3c(cc2F)c(=O)c(C(=O)O)cn3C2CC2)CC1,–,inactive
NCCCC[C@H](N[C@@H](CCc1ccccc1)C(=O)O)C(=O)N1CCC[C@H]1C(=O)O,–,inactive
C=C1C[C@H]2[C@@H]3C=C(C)C4=CC(=O)CC[C@]4(C)[C@H]3CC[C@]2(C)[C@@]1(OC(C)=O)C(C)=O,–,inactive
CCOC(=O)n1ccn(C)c1=S,–,inactive

SMILES,"activity change, negative = cytotoxic",Potency
CC(O)(P(=O)(O)O)P(=O)(O)O,–,inactive
NC(=O)C(=O)N/N=C/c1ccc([N+](=O)[O-])o1,–,inactive
Cc1c(C)n(CCN(C)C)c2ccc(C(=O)OCCN(C)C)cc12,–,inactive
C=CCc1ccc(O)c(OC)c1,–,inactive
NCCc1ccn[nH]1,–,inactive
CC(C)NC[C@@H](O)COc1cccc2ccccc12,–,inactive
CC(=O)OCC(=O)[C@@]12OC(C)(C)O[C@@H]1C[C@H]1[C@@H]3C[C@H](F)C4=CC(=O)C=C[C@]4(C)[C@@]3(F)[C@@H](O)C[C@@]12C,–,inactive
Nc1ccn([C@@H]2O[C@H](CO)[C@@H](O)C2(F)F)c(=O)n1,–,0.0118 µM (active)
Cc1c(C(C)C)c(=O)n(-c2ccccc2)n1C,–,inactive
Cc1cccn2c(=O)c(-c3nnn[nH]3)cnc12,–,inactive
CCOC(=O)OC(C)OC1=C(C(=O)Nc2ccccn2)N(C)S(=O)(=O)c2ccccc21 (configuration not stated),–,inactive
Cc1cccc(C)c1NC(=O)CN1CCN(CCCC(c2ccc(F)cc2)c2ccc(F)cc2)CC1,–,inactive
NC(=O)CC[C@@H]1NC(=O)[C@H](Cc2ccccc2)NC(=O)[C@H](Cc2ccc(O)cc2)NC(=O)CCSSC[C@@H](C(=O)N2CCC[C@H]2C(=O)N[C@@H](CCCN=C(N)N)C(=O)NCC(N)=O)NC(=O)[C@H](CC(N)=O)NC1=O,–,inactive
O=c1[nH]c(=O)n([C@H]2C[C@H](O)[C@@H](CO)O2)cc1C(F)(F)F,–,1.05 µM (active)
CCOC(=O)/C=C(C)/C=C/C=C(C)/C=C/c1c(C)cc(OC)c(C)c1C,–,inactive
NC(CO)(CO)CO,–,inactive
c1ccc(CNCCNCc2ccccc2)cc1,–,inactive
CC(C)(Oc1ccc(Cl)cc1)C(=O)O,–,inactive
